# Source: PubChem
# CSC inhib: cancer stem cell viability inhibitors, primary screen, luminescence | cancer stem cell-like cells viability | inhibition, % at 7.5 µM | actives 1.1% (n = 300,000); in the data active = inhibition above about 75%; inconclusive = no clear call, values can overlap the other calls; tested in HMLE shEcad cells
# Mdm2-MdmX inh: inhibitors of human Mdm2-MdmX association, primary screen, cell-based, luminescence, split luciferase, SaOS-2, uHTS; Protein Mdm4 (Homo sapiens) + E3 ubiquitin-protein ligase Mdm2 (Homo sapiens), …; SaOS-2 split-luciferase Mdm2/MdmX complementation; inhibition, % at 8 µM; actives 3% (n = 330,000);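 active = inhibition of at least 50% at 8 µM in the primary screen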
# Target sequence (O15151 whole entry, looked up): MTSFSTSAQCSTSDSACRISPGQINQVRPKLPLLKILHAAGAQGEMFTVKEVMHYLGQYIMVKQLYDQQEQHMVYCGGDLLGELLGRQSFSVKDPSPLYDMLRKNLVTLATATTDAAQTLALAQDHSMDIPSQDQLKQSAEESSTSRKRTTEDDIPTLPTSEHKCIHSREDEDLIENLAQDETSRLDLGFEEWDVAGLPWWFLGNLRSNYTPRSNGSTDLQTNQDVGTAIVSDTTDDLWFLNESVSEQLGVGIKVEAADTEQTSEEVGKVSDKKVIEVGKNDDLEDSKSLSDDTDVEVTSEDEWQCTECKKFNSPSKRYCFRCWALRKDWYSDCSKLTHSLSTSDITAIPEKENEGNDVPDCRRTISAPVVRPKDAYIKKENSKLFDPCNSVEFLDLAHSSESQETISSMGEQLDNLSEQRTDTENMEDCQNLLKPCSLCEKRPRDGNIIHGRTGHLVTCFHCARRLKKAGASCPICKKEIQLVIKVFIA
# Target sequence (Q00987 whole entry, looked up): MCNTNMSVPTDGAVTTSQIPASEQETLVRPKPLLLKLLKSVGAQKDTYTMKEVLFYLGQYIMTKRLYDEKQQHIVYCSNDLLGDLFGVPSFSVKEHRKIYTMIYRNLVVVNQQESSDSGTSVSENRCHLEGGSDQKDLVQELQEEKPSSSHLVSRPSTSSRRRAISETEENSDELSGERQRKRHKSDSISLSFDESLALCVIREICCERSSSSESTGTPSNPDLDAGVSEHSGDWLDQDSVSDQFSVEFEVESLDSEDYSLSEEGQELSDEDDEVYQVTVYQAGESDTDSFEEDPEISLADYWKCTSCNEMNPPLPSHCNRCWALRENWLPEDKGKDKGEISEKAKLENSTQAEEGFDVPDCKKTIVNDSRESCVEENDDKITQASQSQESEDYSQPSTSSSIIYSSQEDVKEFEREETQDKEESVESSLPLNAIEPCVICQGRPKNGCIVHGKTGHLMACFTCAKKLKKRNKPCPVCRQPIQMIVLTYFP
# Beta cell apopt: inhibitors of cytokine-induced beta cell apoptosis, primary screen, luminescence; INS-1E cytokine-induced death, ATP luminescence, 48 h; percent of positive-control rescue, neutral wells zero; AID 435005, 2010; protection from apoptosis, % (test concentration not listed); actives 0.8% (n = 300,000);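 active = Every replicate reaches about 75%, or at least half do and their mean reaches it too, limit read from the data; inconclusive = At least half of replicates reach the limit but their mean does not; inactive = Under half of replicates reach the limit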;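 note: 0% = cytokine-treated negative control wells and 100% = positive control rescue; higher means more ATP so stronger rescue from cytokine killing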
# aSyn 5UTR inh: MLPCN primary screen, SNCA 5' untranslated region. inhibition, % (tested at 7.5 µM). actives 0.82% (n = 300,000). alpha-synuclein 5'UTR reporter, inhibitor activity; in the data active = inhibition above about 60%; inconclusive = no clear call, values can overlap the other calls;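 note: H4 neuroglioblastoma cells stably carrying SNCA 5'UTR luciferase fusion; 0% = DMSO wells and 100% = positive control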
# A1 inh: caspase 3/7 activation in MEF A1-2A-BIM cells, primary screen, A1 inhibitor project, cell-based, luminescence, HTS; caspase activation, % (concentration not given with the values); Caspase-Glo 3/7 luminescence, 3 h; percent of clofoctol response, vehicle zero; AID 2462, 2010; actives 0.066% (n = 330,000);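 active = over half of replicate activation scores above 10%, or exactly half above 10 with the replicate mean above 10; inconclusive = replicate mean below 10 yet half the replicates above 10; inactive = over half of replicates below 10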
# Mdm2 MdmX conf: Mdm2-MdmX complex disruptors, retested hits, confirmation, luminescence, single concentration. shares compounds with Mdm2-MdmX inh. Mdm2-MdmX binding, luminescent assay. inhibition, % at 8 µM. actives 55% (n = 10,000). AID 489028, 2010; in the data active = inhibition above about 40%
# FLuc counter: full-length luciferase signal inhibition, confirmation, counter-screen for Mdm2/MdmX interaction inhibitor project, cell-based, single concentration, SaOS-2; SaOS-2 full-length luciferase counterscreen, luminescence; inhibition, % at 8 µM; actives 77% (n = 6,200); shares compounds with Mdm2-MdmX inh;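 active = mean inhibition at 8 µM reaching about 37%, which flags the compound as non-specific, limit read from the data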;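 note: p53-null SaOS-2 cells with luciferase driven by a doxycycline-inducible promoter; compound on cells about two nights before reading with doxycycline added after day one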
# * marks the source's active call; other numbers are inactive results; ? = inconclusive; / = no result shown. A selection: hits, their analogues and other compounds. The true share with any hit is near 4.1%.
SMILES,CSC inhib,Mdm2-MdmX inh,Beta cell apopt,aSyn 5UTR inh,A1 inh,Mdm2 MdmX conf,FLuc counter
COc1cc(/C=C(\C#N)c2nc(-c3cc4ccccc4oc3=O)cs2)ccc1O,23.5,58.1*,16.6,10.9,1.1,13.0,/
O=C(CN1CCN(C(=O)N2CCOCC2)CC1)Nc1cc(Cl)ccc1Cl,-12.0,-16.1,-10.9,10.8,-0.2,/,/
COc1ccc(CC(NC(C)=O)C(=O)NC2CCN(c3ncccc3[N+](=O)[O-])CC2)cc1 (centres undefined),10.9,13.0,-5.9,-11.0,0.6,/,/
Cc1ccc(CSCC(=O)Nc2ccccc2C(=O)O)cc1,34.0,51.5*,4.4,-93.8,-2.4,-13.8,/
CC(C)C(OC(=O)c1nsc(Cl)c1Cl)C(=O)NCC1CCCO1 (centres undefined),/,-4.8,-9.2,-5.2,-0.3,/,/
COc1ccc(OC)c(NC(=O)c2cccc(S(=O)(=O)N(Cc3ccccc3)c3ccccc3OC)c2)c1,4.8,0.9,0.0,22.3,-0.3,/,/
Cc1cc(C(=O)NC2CCCN(Cc3ccc(Cl)cc3)C2)c(C)o1 (centres undefined),-5.7,15.8,-6.7,-0.3,-0.5,/,/
N=c1n(Cc2ccc(Cl)cc2)c2ccccc2n1CC(O)COc1ccccc1 (centres undefined),3.3,88.5*,8.3,-0.5,-0.1,37.4,87.8*
COc1cc(OC)c2c(-c3cccc(-c4ccc(OC)c(F)c4)c3)cc(=O)oc2c1,/,67.6*,/,/,/,48.9*,104.3*
O=C(Nc1cc(Sc2ccccn2)cc([N+](=O)[O-])c1)c1ccc(Cl)cc1,45.5,51.6*,75.3*,-37.5,-0.9,12.2,/
Cc1cc(NC(=O)c2cc(-c3cccs3)nc3ccccc23)no1,36.9,51.3*,9.3,1.9,0.0,26.6,/
COc1ccc(S(=O)(=O)N2CCOCC2)cc1NC(=O)c1cc2ccccc2o1,/,-1.0,/,/,/,/,/
O=C(c1ccc2c3n(nc2c1)-c1ccccc1CO3)N1CCCCC1,?,-163.2,59.3,-9.9,-9.7,/,/
COc1ccc(S(=O)(=O)NCCC(=O)Nc2ccc(C)cc2)cc1,-8.9,-3.8,0.5,1.8,0.6,/,/
CNc1nnc(SCC(=O)c2c(N)n(C3CC3)c(=O)[nH]c2=O)s1,/,-7.4,/,/,/,/,/
C=CCC[C@H](Cc1ccc(F)cc1)C(=O)OC[C@@H](Cc1c[nH]c2ccccc12)NC(=O)[C@@H](CC=C)CC(=O)N(CCO)Cc1ccccc1,79.2*,85.9*,9.3,/,-0.1,13.4,/
O=C(c1ccccc1)c1cnc(Nc2ccc(Cl)c(Cl)c2)s1,-13.8,70.7*,-0.9,-51.2,-0.4,6.3,/
COc1ccc(NC(=O)C2CC(=O)N/C(=N/N=C/c3ccccc3)S2)cc1 (centres undefined),-11.3,79.2*,-8.2,-2.7,0.7,59.2*,90.7*
Cc1ccc(S(=O)(=O)N2CCN(C(=O)Cc3c(F)cccc3Cl)CC2)cc1,19.0,-6.4,1.3,-4.3,1.5,/,/
CN(CC(=O)Nc1cccc(F)c1)C(=O)COc1cccc2c1OC(C)(C)C2,-10.9,-16.9,/,-1.7,-0.1,/,/
O=C(/C=C/C=C/c1ccccc1)CC1(O)C(=O)N(CCc2ccccc2)c2ccccc21 (centres undefined),15.2,52.6*,-0.5,-9.5,0.6,-1.2,/
Cc1ccc(-c2nnc(CN3CCCCC3C)o2)cc1 (centres undefined),4.1,15.3,0.7,-8.5,0.0,/,/
CCn1cc(C(=O)NCCCOC(C)C)c(=O)c2cc(S(=O)(=O)N3CCOCC3)ccc21,-10.0,18.4,-1.3,-26.8,1.0,/,/
CCCNc1nc2ccccc2n2c(C)nnc12,-2.1,58.3*,-10.1,-23.6,0.7,33.5,/
Cn1c(N)c(C(=O)CSc2nn(-c3ccc(F)cc3)c(=S)s2)c(=O)n(C)c1=O,10.8,38.4,-6.9,/,-0.4,/,/
Cc1ccc(S(=O)(=O)Nc2ccccc2F)cc1C(=O)OC(C)C(=O)N1CCOCC1 (centres undefined),0.5,-6.1,0.5,-20.8,0.8,/,/
Cc1ccc2cccc(NC(=O)c3ccc(Br)o3)c2n1,/,61.4*,0.3,39.1,0.1,63.1*,54.8*
